# The full ranking holds about 33,000 sequences; the median of “E-score (-0.5 to 0.5)” is about -0.053, and the highest 2% start at about 0.37. The list comes from a sample in which the highest values are over-represented; it also holds similar and randomly drawn sequences.
# Biological target: Hap1 (UniProt P0CE41)
# Assay: PBM E-score (8-mer binding enrichment) (E-score (-0.5 to 0.5)); higher = stronger / more preferred TF binding
# Details: protein concentration: 200 nM; construct: GST-DNA-binding domain
# Procedure, shortened: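 The E-score, a modified Wilcoxon-Mann-Whitney statistic, was computed by the Universal PBM Analysis Suite for every ungapped eight-base word pooled with its reverse complement. Scans behind it were normalised with masliner after bound GST-tagged yeast transcription factors were detected with fluorescent anti-GST. The proteins, at about 100-200 nM, had been applied to universal all-10-mer Agilent arrays made double-stranded by primer extension.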
# Sequence of UniProt P0CE41 (P0CE41 whole entry): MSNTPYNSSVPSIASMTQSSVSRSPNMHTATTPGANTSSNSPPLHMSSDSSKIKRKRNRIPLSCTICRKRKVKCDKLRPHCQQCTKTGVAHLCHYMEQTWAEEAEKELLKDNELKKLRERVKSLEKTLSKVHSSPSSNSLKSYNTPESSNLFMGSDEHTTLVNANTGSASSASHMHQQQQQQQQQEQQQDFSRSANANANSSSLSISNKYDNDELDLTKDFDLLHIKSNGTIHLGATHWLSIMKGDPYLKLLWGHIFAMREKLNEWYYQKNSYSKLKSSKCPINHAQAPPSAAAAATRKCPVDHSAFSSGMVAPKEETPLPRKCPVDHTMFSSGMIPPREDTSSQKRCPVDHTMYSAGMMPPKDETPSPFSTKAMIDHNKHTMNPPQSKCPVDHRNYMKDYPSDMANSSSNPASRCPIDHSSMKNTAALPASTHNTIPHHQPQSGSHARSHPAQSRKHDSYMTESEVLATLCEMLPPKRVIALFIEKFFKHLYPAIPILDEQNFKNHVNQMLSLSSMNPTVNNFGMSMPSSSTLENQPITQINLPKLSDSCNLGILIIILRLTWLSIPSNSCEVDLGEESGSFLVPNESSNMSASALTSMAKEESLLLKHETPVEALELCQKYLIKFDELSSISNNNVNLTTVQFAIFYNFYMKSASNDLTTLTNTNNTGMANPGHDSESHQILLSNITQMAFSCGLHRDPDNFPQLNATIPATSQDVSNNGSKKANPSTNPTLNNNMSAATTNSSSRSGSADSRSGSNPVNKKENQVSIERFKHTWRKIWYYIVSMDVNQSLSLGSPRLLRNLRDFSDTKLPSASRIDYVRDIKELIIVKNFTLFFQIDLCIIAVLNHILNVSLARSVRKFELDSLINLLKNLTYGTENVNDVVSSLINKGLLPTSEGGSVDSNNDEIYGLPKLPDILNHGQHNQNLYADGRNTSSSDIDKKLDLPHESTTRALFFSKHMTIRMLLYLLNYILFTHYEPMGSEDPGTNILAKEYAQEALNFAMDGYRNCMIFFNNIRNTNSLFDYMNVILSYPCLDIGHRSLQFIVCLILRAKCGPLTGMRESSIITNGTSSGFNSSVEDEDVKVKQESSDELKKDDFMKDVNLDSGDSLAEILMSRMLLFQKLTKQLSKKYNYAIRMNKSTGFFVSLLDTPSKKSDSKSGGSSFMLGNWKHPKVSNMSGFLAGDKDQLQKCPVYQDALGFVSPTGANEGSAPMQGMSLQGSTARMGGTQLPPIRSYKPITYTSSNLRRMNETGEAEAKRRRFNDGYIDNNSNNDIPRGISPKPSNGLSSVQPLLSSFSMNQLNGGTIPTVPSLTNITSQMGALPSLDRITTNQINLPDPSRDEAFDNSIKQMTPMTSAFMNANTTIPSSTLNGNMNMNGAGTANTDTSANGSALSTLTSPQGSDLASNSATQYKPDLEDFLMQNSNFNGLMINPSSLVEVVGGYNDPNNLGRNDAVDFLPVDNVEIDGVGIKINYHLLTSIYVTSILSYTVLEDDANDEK
row,Sequence,PBM E-score
1,CGGTCCTA,0.33
2,GTCCGTGA,0.303
3,AACTGTCA,-0.212
4,GCAGTAGA,-0.3
5,CGGATTTC,0.426
6,ATTTCCTG,-0.0599
7,GAACATGA,-0.0648
8,GTTCCATA,-0.0357
9,AGCCCGGA,0.39
10,CGTTCGTA,0.0644
11,AACTCGCG,0.0253
12,ATCAAGAG,-0.172
13,AGTACGGG,-0.028
14,ATTATCCG,0.391
15,AGGACCGA,0.311
16,ACGTCCGG,0.411
17,GGGCGTTA,0.147
18,ACGGCGGA,0.273
19,ATCCGGAA,0.396
20,GCGGACCA,0.31
21,GGCCGCTA,0.225
22,CATTAGCA,-0.142
23,CACCGAAC,0.194
24,CGGCGTTA,0.476
25,ACTAAACG,-0.112

row,Sequence,PBM E-score
1,AGAACATG,-0.0473
2,CGGTGATA,0.428
3,TCACTTAA,-0.167
4,AGACCTGA,-0.0959
5,GCTTTCCA,-0.11
6,ATACCGAT,0.288
7,CCTCCTCA,-0.13
8,CAATTCGG,0.267
9,GGCTCTAC,0.0591
10,AGGGATAC,-0.181
11,GTACCGAA,0.0413
12,AGGAGTTA,0.292
13,CATCGCCC,0.128
14,AGTAGCAG,-0.173
15,ATGGAAAC,-0.0981
16,GCGGGCCC,0.216
17,GAATTTAC,0.0854
18,GTTTCGAA,-0.219
19,TATGGTCA,-0.303
20,CAGCGCGC,0.057
21,ATTTTGAC,-0.0308
22,CGGTAATA,0.408
23,AACTCCGT,0.447
24,GCCCCCGA,0.2
25,AGGACGAG,-0.282

row,Sequence,PBM E-score
1,CGGACTTC,0.405
2,ATACCGGA,0.437
3,AATACCGG,0.451
4,ACCGGAAC,0.403
5,TCGACCGA,0.393
6,AACGGACG,0.305
7,CTTGGTAC,-0.213
8,CTCCTAAC,-0.191
9,CGGATGTC,0.35
10,ATATCCAG,0.0668
11,ATCGGCGC,0.343
12,AAACTCCT,-0.1
13,AGCCTCCA,-0.219
14,AAGCCCGC,0.337
15,CGCCGGAA,0.357
16,GGGGAATA,0.107
17,CCCGGTAG,0.336
18,AAAACCCC,0.187
19,GCCCAGCA,-0.0648
20,CCCGGCCG,0.405
21,ATCGCCCA,-0.0821
22,GCCGGATA,0.426
23,AAACTACG,0.118
24,GACCGGGA,0.329
25,CGGCCGAC,0.415

row,Sequence,PBM E-score
1,CCCCGACG,0.379
2,GCCGATGA,0.373
3,TAAAGGCA,-0.0704
4,ACGTTATC,0.17
5,CGTATCGC,0.208
6,CAAGCTCC,0.00322
7,GACCGAAA,0.385
8,CTAACCGA,0.176
9,CGGCCCGA,0.398
10,CGTACGAG,0.0155
11,ACGACGGA,0.199
12,AGCCCCGG,0.373
13,GCCGATCA,0.263
14,AACAGCTT,-0.106
15,GCACAGAC,0.0195
16,GTCCTAGA,-0.246
17,ACGATAGA,-0.099
18,CCCGAAGA,0.284
19,CGGTGTTA,0.465
20,AGGGTATA,0.254
21,CCGATAGC,0.372
22,GGGATATA,0.21
23,GCCCGAAA,0.342
24,ATCAACAC,-0.154
25,ACTAAGCC,0.094

row,Sequence,PBM E-score
1,AGCCGGTG,0.326
2,CCTAGTTC,-0.00076
3,ACGGAGAC,0.285
4,GGGATCTA,0.134
5,GAACTGTA,-0.00641
6,CAGTTGAG,-0.225
7,ATATCCTC,0.0211
8,ATGTGACG,-0.166
9,GCGACCGA,0.253
10,AAGGCCGC,0.135
11,AAACGTCG,0.00491
12,CAAAGAGC,-0.176
13,ACCGATAT,0.43
14,CATTGAAA,-0.0176
15,ATTCGGAA,0.311
16,AGGACATA,-0.187
17,AAAGCCTG,-0.184
18,CACCGAGC,0.297
19,CAGGAGAA,-0.147
20,CCTCGGAC,0.39
21,AGGCATTA,-0.08
22,CCGGGCAA,0.322
23,CGGATAAG,0.31
24,ACTCCCAT,-0.176
25,GTACCTCA,-0.238

row,Sequence,PBM E-score
1,GCGGGCGA,0.296
2,GAAACGTA,-0.151
3,TCTTTTCA,-0.162
4,TGGTTAAA,-0.0634
5,GCGGCGGA,0.382
6,CATCCGGG,0.278
7,TAACCGGA,0.417
8,ACTGCGTG,-0.275
9,AGAGCCGG,0.263
10,AGACTAAG,-0.103
11,CTCGGTCC,0.35
12,ACCGGATG,0.329
13,ATACCGGC,0.398
14,CCCGATCC,0.31
15,ACTTGGTG,-0.25
16,CAGAGATA,-0.182
17,CGGCGGAA,0.396
18,CCACCTTA,-0.00422
19,TACCCGGA,0.38
20,GACCGGTA,0.243
21,CGGCAATC,0.284
22,CCGCCGAG,0.352
23,CCTTAGGC,-0.184
24,ACCGGGGC,0.291
25,CCACTTTA,-0.00297

row,Sequence,PBM E-score
1,CGGTCGTA,0.383
2,TCCCCGAA,0.335
3,CACCCGGA,0.364
4,GGGGGTTA,-0.181
5,GGGGTTAC,0.218
6,GGCGGTAA,0.373
7,GTCGGAAA,0.361
8,CGTTTACA,-0.145
9,GATCCGGC,0.375
10,GGGACCTA,0.116
11,ACTAGTCA,-0.241
12,CGACCGGC,0.232
13,AAACCGGA,0.328
14,TCTCCACA,-0.243
15,CCCCCGAG,0.308
16,CGTCCAAG,-0.111
17,CGGTATTC,0.304
18,CGGAGCGC,0.258
19,AACTTTCA,-0.106
20,GTACTGAC,-0.119
21,GACCAACA,0.0331
22,AAGTCGGG,0.153
23,CCCCGACA,0.302
24,AGTCAAAG,-0.13
25,CTATGAGA,-0.248

row,Sequence,PBM E-score
1,ATTCTCCA,-0.157
2,AACCGGGG,0.301
3,CGGAGGTA,0.443
4,AGCAATAC,-0.0164
5,AGCGGAAC,0.243
6,GCCGGCCA,0.284
7,CCCTCAAG,-0.233
8,CGGTATTA,0.412
9,GTCCGGGA,0.38
10,ACCCGGCC,0.305
11,ACGGAAAT,0.432
12,ATATTTCG,0.235
13,ACGCCGCC,0.256
14,AATATCCC,0.109
15,ATCCGTTC,0.233
16,GGCCCGAA,0.384
17,CGGCCTGA,0.183
18,CGGCTTAG,0.229
19,CGCCCGAC,0.366
20,CAACGGGC,0.153
21,CCGCCGTC,0.151
22,CGGTGCTC,0.161
23,CGGCGGAC,0.38
24,GCCCTGAA,0.0376
25,ACGTCCGC,0.357

row,Sequence,PBM E-score
1,GAGGCGGC,0.0321
2,TCCCGGAA,0.397
3,ACGCCGCA,0.18
4,GAAAGGGA,-0.0702
5,AACCCGGC,0.333
6,AATCCATG,-0.036
7,CTGTCCGA,0.317
8,CCCGACCG,0.379
9,CGGATAAC,0.359
10,CGGCCGGC,0.422
11,CTCCGAAA,0.41
12,AGGGCGTA,-0.137
13,CCGAGAGA,0.309
14,GTCAGCAA,-0.157
15,CCGGGCCG,0.425
16,GCTCCTAC,-0.0888
17,ATGATTCC,0.0894
18,GAATGCAC,-0.00315
19,ATACCCCG,0.346
20,AGACGCGG,0.0872
21,AGGGGCGG,0.235
22,ATCCGGCG,0.355
23,GCCCGGCC,0.329
